High-throughput results from PubChem.
Sampled rows, rich in hits. Any-hit rate of the full collection: about 0.39%.
EPAC2 ag – EPAC2 (human) agonism | hit rate 0.079% among 360,000 | EPAC2 activation, biochemical qHTS; response scale: 100% = 6.5 mM cAMP response | Potency, µM (series often up to 154 µM), inactives show at the top dose activation, actives largely listed as activators; also: nearly all actives have a fitted effect of over 50% in size
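Guanine nucleotide exchange by EPAC2 is measured as reduced fluorescence of BODIPY-GDP once it is released from 250 nM Rap1B. Plates are read kinetically for 30 min at room temperature; results are scaled to 6.5 mM cAMP.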
EPAC2 antag – antagonists of human EPAC2; Potency, µM (top dose mostly 114 µM), without a hit: at the highest dose activity, negative = inhibition, most hits filed as inhibitors; hit rate 0.18% among 360,000; Q8WZA2; AID 720708; EPAC2 GEF exchange of Rap1B-BODIPY-GDP, fluorescence; also: % is scaled to controls: 0 for no effect and ±100 for the full control effect; nearly all actives have a fitted effect of over 45% in size
EPAC1 ag – activates human EPAC1 exchange factor. EPAC1 agonist qHTS, biochemical assay; response scale: 100% = response to 6.5 mM cAMP. Potency, µM (titrated, usually from 154 µM), inactives show top-dose activation, most hits filed as activators. hit rate 0.073% among 360,000. AID 720707; also: nearly all actives have a fitted effect of over 60% in size
Target sequence (O95398 whole entry, looked up): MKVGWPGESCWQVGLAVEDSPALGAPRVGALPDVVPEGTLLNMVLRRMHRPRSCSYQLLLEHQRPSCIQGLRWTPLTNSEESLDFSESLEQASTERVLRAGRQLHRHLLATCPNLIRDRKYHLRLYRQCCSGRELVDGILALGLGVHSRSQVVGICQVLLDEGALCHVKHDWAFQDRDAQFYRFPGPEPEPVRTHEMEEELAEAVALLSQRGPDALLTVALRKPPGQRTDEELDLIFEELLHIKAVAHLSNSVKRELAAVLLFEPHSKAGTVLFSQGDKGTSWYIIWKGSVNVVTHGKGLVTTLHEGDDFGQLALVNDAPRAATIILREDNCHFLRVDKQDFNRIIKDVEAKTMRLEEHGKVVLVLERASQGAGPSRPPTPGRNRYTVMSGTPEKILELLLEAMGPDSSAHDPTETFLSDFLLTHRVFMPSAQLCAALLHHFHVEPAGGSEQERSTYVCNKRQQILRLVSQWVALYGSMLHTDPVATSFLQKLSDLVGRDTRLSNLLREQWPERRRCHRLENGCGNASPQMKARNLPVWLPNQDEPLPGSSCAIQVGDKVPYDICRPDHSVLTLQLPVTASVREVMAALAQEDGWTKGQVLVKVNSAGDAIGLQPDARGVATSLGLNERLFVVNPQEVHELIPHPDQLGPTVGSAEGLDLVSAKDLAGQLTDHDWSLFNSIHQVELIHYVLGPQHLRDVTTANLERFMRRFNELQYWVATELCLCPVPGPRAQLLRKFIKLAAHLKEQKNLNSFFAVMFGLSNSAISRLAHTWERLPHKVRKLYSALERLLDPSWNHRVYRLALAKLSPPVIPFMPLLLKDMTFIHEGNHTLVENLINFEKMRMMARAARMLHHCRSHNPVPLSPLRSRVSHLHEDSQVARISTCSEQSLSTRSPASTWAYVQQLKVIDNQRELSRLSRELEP
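Fluorescent GDP-exchange assay: 100 nM EPAC1 with 250 nM Rap1B preloaded with BODIPY-GDP and 50 uM GDP; compounds tested as concentration series, 5 min at room temperature, then read every 5 min for 30 min (ex 480/em 540 nm); normalized to 6.5 mM cAMP.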
EPAC1 antag – blocks human EPAC1 exchange factor; O95398; EPAC1 GEF assay, Rap1b-BODIPY-GDP exchange fluorescence; Potency, µM (highest dose often 115 µM), inactives show top-dose activity change, negative = inhibition, usual class: inhibitors; hit rate 0.14% among 360,000;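 also: plate controls were vehicle for no effect and positive control for full effect; nearly all actives have a fitted effect of over 50% in size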
Active calls of the source: *; i = inactive; ? = inconclusive. Calls follow the shape of the dose curve; as a rule, active = well fitted curve in the direction sought with a large enough effect; inconclusive = small, poorly fitted or top-dose-only effect, or another doubt; inactive = no such curve, though single readings can be large; an effect the other way counts as inactive or inconclusive. Potency is read from the fitted curve at half-maximal effect.

SMILES	EPAC2 ag	EPAC2 antag	EPAC1 ag	EPAC1 antag
CN1/C(=C\C=C(C#N)C#N)C(C)(C)c2ccccc21	63µM*	i	-19%	-10%
Clc1ccc(N2O[C@H]3C=C[C@@H]2C3)nc1	22%	31%	9%	-1%
CC(=O)Nc1cccc(-c2cc(NC(C)=O)c3ncc(-c4ccc(C(C)=O)cc4)n3c2)c1	9%	4%	-5%	0%
O=C(N/N=C/c1cc(Br)c(O)c(Br)c1)c1cc2c(ccc3ccccc32)o1	8%	-14%	-4%	28µM*
CCOC(=O)c1sc(N2C(=O)C(O)=C(C(=O)c3ccco3)C2c2cccc([N+](=O)[O-])c2)nc1C (centres undefined)	-14%	9%	-9%	22µM*
O=C(N/N=C/c1ccc(O)c(Br)c1)c1cc2c(ccc3ccccc32)o1	6%	-5%	5%	1%
COc1cccc(CN2CC(O)=C(c3nc(-c4ccc(Cl)cc4)cs3)C2=N)c1	6.3µM*	10%	-14%	2%
COc1cc(Nc2ccn3nc(-c4ccccc4Cl)cc3n2)cc(OC)c1OC	-2%	18%	-7%	-10%
OCCN(CCO)c1nc(N2CCCCC2)c2nc(N(CCO)CCO)nc(N3CCCCC3)c2n1	112µM*	185%	100µM*	190%
COc1ccccc1/C=c1\sc2nc(-c3ccco3)nn2c1=O	-2%	23%	-2%	-12%
Cc1cc(C)n(Cc2ccc(Cl)cc2Cl)c(=O)c1S(=O)(=O)c1ccccc1	2%	-7%	-15%	7%
CCOC(=O)Nc1sc(C)nc1-c1ccccc1	7%	-6%	5%	-1%
COc1cc(/C=C2/SC(=O)NC2=O)ccc1OC(=O)c1ccco1	-5%	-2%	-9%	-21%
CCN(CC)c1ccc2cc(C(N)=O)c(=N)oc2c1	89µM*	143%	89µM*	176%
Nc1c(C(=O)O)sc2nc3c(cc12)CCCC3	13%	6%	4%	-6%
COC(=O)[C@]12CCCCC=C1N(CCC1=CCCCC1)C(=O)[C@H](CC(=O)N1CCN(C(=O)c3ccco3)CC1)C2	1%	-13%	5%	-8%
CCCNC(=O)c1cc2c(c(-c3cccc(-c4ccccc4F)c3)n1)[C@@H](CCO)N(C(=O)CC1CC1)C2	15%	-17%	4%	-1%
O=C(c1ccco1)N1N=C(c2cccs2)CC1c1ccccc1O (centres undefined)	-4%	5%	-2%	-10%
CCN(CC)CC#CC(OC)(c1ccccc1)c1ccccc1	6%	40µM*	2%	-15%
COc1cc(NC(=O)c2ccnc(N)c2)cc(C(=O)Nc2cccc(C(F)(F)F)c2)c1	4%	-7%	-4%	71µM*
CCOC(=O)c1sc2nc(OCc3cccnc3)cc(C)c2c1N	12%	9%	2%	?
C[C@H](NC(=O)C1(c2ccccc2)CCN(C(=O)OC(C)(C)C)CC1)C(=O)N[C@@H](C(=O)O)c1ccccc1	0%	17%	3%	1%
N#Cc1c(-c2ccc(F)cc2)cc(-c2ccccc2)nc1SCC(=O)NCC(=O)O	-5%	13%	9%	79µM*
CC(=O)N1c2ccc(C)cc2C(c2ccccc2)CC1C (centres undefined)	3%	-27%	-9%	-17%
CCCCN(C)c1c(C)nc2ccc(C(=O)NCCOc3ccc(OC)cc3)cn12	15%	-21%	2%	0%
SMILES	EPAC2 ag	EPAC2 antag	EPAC1 ag	EPAC1 antag
Cc1ccc(C(=O)NCCN2CCC(n3c(=O)[nH]c4ccccc43)CC2)cc1	6%	1%	-11%	6%
CCN(CC)c1ccc2cc(C=O)c(=O)oc2c1	100µM*	18%	100µM*	73%
CCN1CCN(Cc2c(O)ccc3c(=O)c(-c4ccccc4OC)coc23)CC1	6%	0%	6%	-4%
O=C1NN(c2ccccc2)C(=O)/C1=C\c1ccc(-c2cc([N+](=O)[O-])ccc2O)o1	-23%	79µM*	-6%	-4%
COc1ccc([N+](=O)[O-])cc1NC(=S)Nc1ccccc1	7.9µM*	6%	0%	-2%
NC(=O)c1sc(=S)n2c1[nH]c(=O)c1sccc12	-4%	40µM*	10%	?
CCCN(CCC)C(=O)Cn1c(=O)c2sccc2n2c(=S)sc(-c3ccccc3)c12	-33%	50µM*	8%	-10%
CC(=O)NNC(=O)c1sc(=S)n2c1[nH]c(=O)c1sccc12	-2%	?	-16%	?
COc1cc(CNn2cnnc2)ccc1OCC(=O)NC(C)(C)C	10µM*	2%	3%	-5%
CC(C)C#Cc1cnc2c(c1)C(=O)N([C@@H](C)CO)C[C@@H](C)[C@H](CN(C)Cc1cccc(F)c1)O2	3%	-14%	-20%	-3%
O=C(O)C1Nc2c(Cl)cc(Cl)c(Cl)c2C2C=CCC12 (centres undefined)	2%	1%	10%	?
COc1ccc(N2CCN(C(=O)CCc3ccccc3OC)CC2)cc1	10%	1%	-172%	89µM*
CC(=O)C[C@@H]1SC[C@H](c2ccccc2)N1S(=O)(=O)c1ccc(C)cc1	17%	?	13%	-10%
O=C1NC(=O)C2(N1)c1ccccc1-c1ccccc12	1%	8%	-2%	-13%
O=C(Nc1ccc(Cl)cc1C(=O)O)c1ccc2c(c1)C(=O)N(Cc1ccco1)C2=O	1%	?	4%	79µM*
Nc1c(Cl)ncnc1N/N=C/c1ccc(O)cc1	3%	28µM*	-4%	?
O=C(O)c1ccccc1-c1ccc(/C=C/c2cc(C(F)(F)F)[nH]c(=O)n2)o1	100µM*	444%	56µM*	i
COc1ccccc1N1CCN(C(=O)c2ccc(S(=O)(=O)N3CCCC3)cc2)CC1	7.9µM*	7%	-5%	1%
CCCCn1nnnc1C(c1ccccc1)N1CCCN(Cc2ccc(F)cc2)CC1 (centres undefined)	11%	-8%	-2%	7%
CN1C2C=CC(=O)C1C1C(=O)N(c3ccccc3)C(=O)C12 (centres undefined)	3%	3%	10%	-11%
Cc1cc(/C=C2/C(=N)N3C(=NC2=O)SN=C3S(C)(=O)=O)c(C)n1-c1ccccc1F	-3%	-14%	-5%	-2%
CC1=Nc2ccccc2/C1=C\c1nc(-c2ccc(F)cc2)oc1O	?	47%	89µM*	26%
N=c1c(S(=O)(=O)c2ccc(Br)cc2)cc2c(=O)n3ccccc3nc2n1C1CCCC1	-1%	79µM*	1%	-6%
CSc1nc(N(C)CCO)c2sc3nc(-c4ccco4)c4c(c3c2n1)CCC4	25%	-14%	-3%	45µM*
CCOc1cc(CNCc2ccccc2)ccc1OCc1ccc(Cl)cc1	9%	-5%	18%	6%
